A selection: hits, their analogues and other compounds. The true share with any hit is near 2.4%.
FEN1 inhibitor: inhibitors of human flap endonuclease 1; Recombinant FEN1 flap cleavage, fluorescence, 15 min; 0.35% of 390,000 active; Potency, µM (series often up to 114 µM), hits mostly inhibitors; further: nearly all actives have a fitted effect of over 65% in size
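Read-out was taken twice, immediately and after 15 min, following addition of 50 nM substrate to 10 nM FEN1 that had sat with test compound for 15 min at room temperature. Curves came from a four-parameter Hill model.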
Pol kappa inh: DNA polymerase kappa (human) inhibition; Q9UBT6; purified Pol kappa, fluorescent DNA synthesis assay, 10 min; Potency, µM (top dose mostly 107 µM), most hits filed as inhibitors; 0.53% of 400,000 active; AID 588579
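Fluorescent qHTS in 1536-well format: enzyme (10 nM) and compound sat 15 min at room temperature before 50 nM substrate (final) was added. Signal taken at 0 and 10 min; no-enzyme buffer wells were negative controls.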
WRN helicase inh: WRN helicase (human) inhibition; WRN helicase unwinding, fluorescent forked duplex, kinetic; 0.46% of 360,000 active; AID 651768; Q14191; Potency, µM (titrated, usually from 114 µM), actives largely listed as inhibitors; further: nearly all actives have a fitted effect of over 55% in size
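Kinetic red-fluorescence monitoring (525/598 nm) tracks WRN helicase activity after 100 nM fluorophore-quencher forked duplex and 2 mM ATP are added to 20 nM enzyme pretreated 15 min at room temperature with compound.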
POLI inh: inhibitors of human DNA polymerase iota; Q9UNA4; Pol iota fluorescent replication assay, 10 min; Potency, µM (highest dose often 115 µM), most hits filed as inhibitors; 1% of 390,000 active; AID 588590
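Fluorescent replication assay read twice, at 0 min and 10 min after adding 50 nM (final) substrate. Enzyme (10 nM) and compounds were first incubated 15 min at room temperature; enzyme-free buffer wells were negative controls.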
Pol eta inh: DNA polymerase eta (human) inhibition; recombinant Pol eta, fluorescent DNA replication assay; Potency, µM (top dose mostly 114 µM), actives largely listed as inhibitors; Q9Y253; 1.2% of 390,000 active
Target sequence (Q9Y253 whole entry, looked up): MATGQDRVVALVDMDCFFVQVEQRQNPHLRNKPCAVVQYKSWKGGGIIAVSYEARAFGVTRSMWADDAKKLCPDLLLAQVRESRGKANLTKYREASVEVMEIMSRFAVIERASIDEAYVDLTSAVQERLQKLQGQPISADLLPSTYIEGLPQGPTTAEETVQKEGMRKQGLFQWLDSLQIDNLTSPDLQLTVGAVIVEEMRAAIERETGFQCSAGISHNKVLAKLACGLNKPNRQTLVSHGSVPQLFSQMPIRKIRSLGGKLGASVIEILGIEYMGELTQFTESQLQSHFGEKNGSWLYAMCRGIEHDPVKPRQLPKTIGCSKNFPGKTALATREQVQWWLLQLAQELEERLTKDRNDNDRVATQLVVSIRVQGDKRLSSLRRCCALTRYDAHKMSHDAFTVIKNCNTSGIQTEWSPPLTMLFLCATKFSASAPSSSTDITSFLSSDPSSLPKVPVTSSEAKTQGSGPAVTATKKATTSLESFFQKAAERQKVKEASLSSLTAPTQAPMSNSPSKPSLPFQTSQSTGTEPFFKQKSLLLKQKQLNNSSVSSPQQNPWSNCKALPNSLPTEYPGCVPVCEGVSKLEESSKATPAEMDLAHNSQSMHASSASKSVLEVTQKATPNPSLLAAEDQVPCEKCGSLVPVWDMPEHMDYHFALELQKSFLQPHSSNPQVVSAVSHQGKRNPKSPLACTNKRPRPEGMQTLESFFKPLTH
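Fluorescent replication assay: 50 nM final substrate added after a 15 min room-temperature compound preincubation with 10 nM enzyme. Signal taken at 0 min and again at 10 min.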
POLB inh: DNA polymerase beta (human) inhibition; AID 485314; 1.3% of 340,000 active; P06746; Pol beta primer extension/strand displacement, fluorescence kinetic; Potency, µM (doses to about 114 µM), actives largely listed as inhibitors
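Reaction started by 50 nM substrate onto compound-treated Pol beta (10 nM, 15 min preincubation, room temperature); plates read at 0 min and 10 min. Normalized concentration-effect data fitted by four-parameter Hill equation.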
Hits are given with their value; - = inactive; ? = inconclusive; . = no result given; [ ] = another dose, or the depositor's remark. The call rests on the fitted dose curve; in most records, active means well fitted curve in the direction sought with a large enough effect; inconclusive means small, poorly fitted or top-dose-only effect, or another doubt; inactive means no such curve, though single readings can be large; an effect the other way counts as inactive or inconclusive.

SMILES | FEN1 inhibitor | Pol kappa inh | WRN helicase inh | POLI inh | Pol eta inh | POLB inh
CCOC(=O)C1CCN(Cc2cc(C(C)(C)C)c(O)c(C(C)(C)C)c2)CC1 | - | - | - | - | - | -
CCOC(=O)c1cc(C)n(CC2CCC(C(=O)Nc3ccc(C)cc3)CC2)c1C (stereo not drawn) | - | - | . | - | - | -
CCOC(=O)c1cccc(NC(=O)c2cncc(Br)c2)c1 | - | 79µM | -[11.6 µM] | 89µM | - | -
COc1ccc(-c2nc3cnc(N4CCN(C)CC4)nc3n(Cc3ccc(F)cc3)c2=O)cc1 | . | - | . | . | . | .
O=C(C[n+]1ccccc1Cl)c1ccc(F)cc1 | - | - | . | - | . | .
Cc1cc(C)nc(/N=c2/ssnc2Cl)c1 | - | - | - | - | - | -
NNc1nc2c(-c3ccc(F)cc3)nnn2c2ccccc12 | 28µM | - | -[11.6 µM] | - | - | ?
CCOCCc1nn2c(=O)cc(COC(=O)c3cccc(C)c3)nc2s1 | - | - | . | - | - | -
CC(=O)Nc1ccc(/C=C/C(=O)c2ccc3c(c2)OCCO3)cc1 | - | - | - | ? | - | -
O=C(Nc1ccc(-c2ccco2)cc1)C1CCCN(Cc2ccc(CO)o2)C1 (stereo not drawn) | - | - | - | ? | - | -
CCN1CCOC(=O)C1CC(=O)Nc1ccc(Br)cc1 (stereo not drawn) | - | - | . | - | - | -
Cc1ccc2oc(-c3ccc(C)c(NC(=O)COc4ccccc4C)c3)nc2c1 | - | - | . | - | . | .
O=C(C[N+]1(CC(O)c2ccccc2)CCOCC1)c1ccccc1 (stereo not drawn) | - | - | . | - | . | .
CCOc1ccc(-n2c(C)cc(/C=N/NC(=O)C(N)=O)c2C)cc1 | - | - | - | - | - | -
FC(F)(F)c1ccccc1-c1nccc(-n2ccnc2)n1 | . | - | . | . | . | .
COc1ccc(NC(=S)NC(=O)/C=C/c2ccco2)c(OC)c1 | - | - | - | - | - | -
Cc1ccc(NC(=O)CCn2c(=O)c3cccn3c3ccccc32)c(C)c1 | - | - | - | 89.1µM | - | -
Cc1ccc(-n2ccn(CC(=O)c3ccc(F)cc3)c(=O)c2=O)cc1C | - | - | . | - | - | -
O=C(O)c1ccc(/C=N/NC(=O)c2cc3c(ccc4ccccc43)o2)cc1 | ? | - | - | ? | ? | 39.8µM
COc1cccc(-c2[nH]nc3c2C(c2ccoc2)C(C#N)=C(N)O3)c1 (stereo not drawn) | - | - | ? | ? | ? | 35µM
O=C(Nc1ccc2nc(-c3cccs3)c(-c3cccs3)nc2c1)N1CCCC1 | - | - | . | - | . | .
Cc1nc(-c2ccc(F)cc2)sc1CCNC(=O)c1ccco1 | - | - | . | - | - | -
CCCOC(=O)NCCCN(C)C | . | - | . | . | . | .
COc1cc(/C=N/NC(=O)c2cc3ccccc3cc2O)ccc1OCCN1CCCCC1 | ? | - | - | ? | - | 79µM
COc1ccc(CNC(=O)C(Cc2ccccc2)NS(=O)(=O)c2ccc3c(c2)CCN3C(C)=O)cc1 (stereo not drawn) | - | - | . | ? | - | 25µM
SMILES | FEN1 inhibitor | Pol kappa inh | WRN helicase inh | POLI inh | Pol eta inh | POLB inh
N=c1oc2cc(O)ccc2cc1C(=O)Nc1ccc(Cl)cc1 | - | - | - | - | 79.4µM | -
CCN(CC)c1ccc(/C=C/c2sc3ccccc3[n+]2CCCCI)cc1 | ? | ? | . | 50µM | . | .
COC(=O)C1=C[C@@H](C(=O)OC)C2C3=C(C(=O)[C@@]2(C)NC(=O)c2ccccc2)[C@H](c2ccccc2)n2c(=O)n(-c4ccccc4)c(=O)n2[C@@H]3C1 (stereo partly drawn) | - | - | . | - | . | .
CC(=O)c1cccc(S(=O)(=O)N2CCC(C(=O)OC3CCOC3=O)CC2)c1 (stereo not drawn) | - | - | - | ? | 45µM | .
CC1CCCN(CCCNC(=O)c2ccc3c(c2)N(Cc2cccc(Cl)c2)C(=O)c2ccccc2S3(=O)=O)C1 (stereo not drawn) | - | - | . | - | - | -
O=C(O)C1CCCC1 | ? | 28µM | . | ? | . | .
Cc1noc(NS(=O)(=O)c2ccc(NC(=O)C(Cl)(Cl)Cl)cc2)c1C | - | - | - | - | - | -
CC1(C)CC(=O)C(C(C2=C(O)CC(C)(C)CC2=O)c2cccc(O)c2)C(=O)C1 (stereo not drawn) | - | - | - | - | - | -
O=C(O)C1CCN(C(=O)CCc2ccccc2)CC1 | - | - | - | - | - | 50µM
Cc1ccc(CCNC(=O)CCCn2c(=O)c3cccn3c3ccc(F)cc32)cc1 | - | - | . | - | - | -
Cc1cc2oc(C(=O)NCCc3ccc(S(N)(=O)=O)cc3)c(C)c2cc1C | ? | - | - | 25.1µM | - | 5.62µM
O=Cc1ccccc1C=O | . | 24µM | . | . | . | .
CN(C)Cc1cc(O)c(CN(C)C)cc1O | ? | 16µM | -[11.6 µM] | 7.1µM | 79µM | 10µM
CCC1CC=CC2C1C(=O)N(Cc1ccccc1)C2c1ccc2ccccc2c1 (stereo not drawn) | - | - | . | - | . | .
CCc1ccccc1NC(=O)C1CCCN1S(=O)(=O)c1ccc(-c2ccc(=O)[nH]n2)s1 (stereo not drawn) | - | - | -[11.6 µM] | ? | 40µM | -
Cc1cccc(C(=O)Nc2ccc(C(=O)N/N=C/c3cccnc3)cc2)c1 | - | - | - | - | - | -
O=c1[nH]c(=O)n(Cc2ccccc2)c2nc(-c3cccs3)n(CCO)c12 | - | - | - | - | - | 35µM
CCOC(=O)C1CCN(C(=O)Nc2ccc3nc(-c4ccco4)c(-c4ccco4)nc3c2)CC1 | ? | 16µM | 35µM | 2.8µM | 2.8µM | 1.6µM
Cc1cc(/C=C2\SC(=S)NC2=O)c(C)n1-c1ccccc1 | - | ? | - | ? | 50.1µM | ?
Cc1ccccc1C(=O)OCc1cc(=O)n2nc(-c3cccs3)sc2n1 | - | - | . | ? | - | 32µM
O=C1NC(=O)/C(=C\c2ccc(Sc3ccc(Cl)cc3)o2)N1 | - | - | - | ? | ? | 35µM
CCc1ccc(/C=C2\SC(=S)N(CCCC(=O)Nc3ccccc3C(=O)O)C2=O)cc1 | - | - | ? | 71µM | ? | ?
Cc1cc(=O)n2[nH]c(-c3ccc(F)cc3)cc2n1 | - | - | - | - | - | -
Cc1ccc(S(=O)(=O)c2ncccc2[N+](=O)[O-])cc1 | - | - | 50µM | - | - | -
O=C(NN=Cc1ccc(O)c(O)c1)c1ccccc1 | . | . | - | . | . | .

Source: PubChem
